In the library only some 4.1% were active in any assay of this set; here they are far more common.
Env fusion inh: inhibitors of HIV Env-mediated cell fusion | 360,000 compounds, 1.1% hits | inhibition, % at 12.3 µM | HeLa-JRFL Env/CEM21 cell fusion, luciferase;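 active means mean replicate inhibition score of at least 50 and every replicate individually at or above 50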;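 further: 0% = plate neutral controls and 100% = maraviroc near 300 nM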
ALR H2O2 inh: inhibitors of human sulfhydryl oxidase ALR | inhibition, % (concentration not given with the values) | purified ALR, DTT oxidation, H2O2 HRP-luminol luminescence | P55789 | 290,000 compounds, 3.8% hits;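 active means mean replicate inhibition above about 79%, with every replicate also reaching it, limit read from the data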
PglD DTNB: blocks C. jejuni PglD acetyltransferase activity; AID 602405; 360,000 compounds, 0.098% hits; inhibition, % at 12.5 µM; purified PglD enzyme, DTNB colorimetric CoA detection; in the data active means inhibition above about 16%, passing the limit was not always enough
F508del corr: CFTR F508del correction in bronchial cells. CFBE cells, YFP halide quenching; stimulated with forskolin plus potentiator P3; % fluorescence drop versus neutral controls. activity (quench increase), % at 7.58 µM. 350,000 compounds, 0.36% hits;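 active means mean added fluorescence quench of at least 8% versus neutral control, with both replicates also reaching 8%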;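 further: cells transiently co-express mutant CFTR-F508del with the halide-sensitive YFP; corrector assay measuring rescue of mutant channel to the surface after 24 h compound exposure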
NSD2 inh: blocks human histone methyltransferase NSD2 | O96028 | NSD2 peptide methylation, AlphaScreen, 120 min | inhibition, % at 12.5 µM | 310,000 compounds, 0.54% hits; in the data active means inhibition above about 50%
CASP6 VEID inh: caspase-6 (human) enzyme inhibition; P55212; purified caspase-6, Z-VEID-R110 cleavage fluorescence; inhibition, % at 12.5 µM; 350,000 compounds, 0.53% hits;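 active means mean inhibition across replicates at least about 35%, with every replicate also reaching that limit, limit read from the data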;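 further: 0% = median of neutral control wells and 100% = no fluorescence left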
Target sequence (P55212 24-179 limits assumed): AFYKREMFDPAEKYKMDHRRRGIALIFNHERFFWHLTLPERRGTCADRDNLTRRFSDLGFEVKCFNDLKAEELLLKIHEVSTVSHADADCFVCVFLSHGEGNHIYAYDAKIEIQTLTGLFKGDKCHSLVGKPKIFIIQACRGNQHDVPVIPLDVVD
Target sequence (P55212 194-293 limits assumed): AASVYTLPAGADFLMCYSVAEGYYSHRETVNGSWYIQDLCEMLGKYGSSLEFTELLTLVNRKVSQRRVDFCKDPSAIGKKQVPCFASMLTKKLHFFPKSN
Active calls of the source: *; u = inconclusive; x = no result given; [ ] = another dose, or the depositor's remark.

SMILES	Env fusion inh	ALR H2O2 inh	PglD DTNB	F508del corr	NSD2 inh	CASP6 VEID inh
Clc1cnc(N/N=C/c2cccs2)c(Cl)c1	x	86*	x	x	-1	x
Cn1cnnc1Sc1nc([N+](=O)[O-])nn1C	13	-40	x	x	-3	2
C/C=C/c1ccc([C@H]2[C@@H](CO)N(C(C)=O)C23CN(C(=O)c2ccccc2)C3)cc1	x	x	x	2	x	x
C[C@H]1CCCCO[C@@H](CN(C)C(=O)Nc2ccc(C(F)(F)F)cc2)[C@@H](C)CN([C@@H](C)CO)C(=O)c2cc(NS(=O)(=O)c3ccc(F)cc3)ccc2O1	61*[16.7 µM]	x	-1	-1	x	-1
O=C(CSC1=NCCN1)Nc1cccc([N+](=O)[O-])c1	3	99*	4	10*	9	4
COc1ccc2c3c(n(C)c2c1)[C@H](CO)N(C(=O)Nc1ccc(F)cc1)CC31CCN(C(=O)CC2CC2)CC1	x	x	x	2	x	3
O=C(COc1ccc(Cl)cc1Cl)Nn1c(=S)[nH]c2ncccc2c1=O	-2	u	5	-3	-3	-4
COc1ccc(CNC(=O)CS(=O)(=O)Cc2nc(-c3cccc(OC)c3)oc2C)cc1	7	91*	-4	-2	8	-2
Cc1cc(C)nc(NCC(O)CNc2ccccc2Cl)n1 (stereo unspecified)	-19	92*	4	x	-1	x
O=C(Nc1cccc(C(F)(F)F)c1)N1CCC(c2nc(-c3ccc(F)cc3)no2)CC1	69*	-4	0	x	-1	-1
COc1cc(/C=N/NC(=O)c2c(-c3ccccc3)noc2C)ccc1O	x	99*	x	x	0	x
CC(=O)N(C)C[C@H]1Oc2cc(-c3ccccc3F)ccc2S(=O)(=O)N([C@@H](C)CO)C[C@@H]1C	2[16.7 µM]	x	5	2	x	-1
Cc1noc(C(=O)N2CCN(c3ccc(F)cc3)CC2)c1Cl	-2	38	3	2	x	-2
CSCC[C@H](NS(=O)(=O)c1ccc(C(C)=O)cc1)c1nnc2ccccn12	8	-3	0	1	21	37*
CCCC(=O)Nc1ccc2c(c1)C(=O)N(C)C[C@H](OC)[C@H](C)CN(Cc1ccc(-c3ccccn3)cc1)[C@@H](C)CO2	x	x	0	2	x	-2
COc1ccc(NC(=O)N[C@@H]2CC[C@H](CCn3cc(-c4ccc(OC)cc4)nn3)O[C@H]2CO)cc1	26[16.7 µM]	x	0	1	x	-2
COc1cccc(C#Cc2ccc3c(c2)O[C@H](CN(C)C(=O)c2ccccn2)[C@@H](C)CN([C@@H](C)CO)S3(=O)=O)c1	2[16.7 µM]	x	2	0	x	-4
CN(C)C(=O)[C@@H]1[C@@H](CO)[C@@H]2Cn3c(ccc(C4=CCCCC4)c3=O)[C@H]1N2Cc1ccccc1	x	x	3	-2	x	-2
C[C@@H]1CN([C@H](C)CO)C(=O)Cc2cc(NC(=O)CCN3CCOCC3)ccc2O[C@H]1CN(C)C(=O)Nc1ccc(F)cc1	-18[16.7 µM]	x	-2	-2	x	-4
N#CCCN(C(=O)CSc1nc2ccccc2c(=O)[nH]1)c1ccc(F)cc1	81*	-3	0	1	-4	1
N#CCC(=O)Nc1ccc(C(=O)OCC(=O)N2CCCC2=O)cc1	12	99*	5	-3	0	3
C[C@H](CO)N1C[C@H](C)[C@@H](CN(C)C(=O)C2CCCCC2)OCCCC[C@H](C)Oc2ccc(NS(=O)(=O)c3cn(C)cn3)cc2C1=O	-7[16.7 µM]	x	5	1	x	0
CCOc1ccc2c(c1)C(C)=CC(C)(C)N2S(=O)(=O)c1ccc(F)cc1	-2	-1	3	10*	-2	2
CCCNC(=O)C[C@H]1CC[C@@H]2[C@H](COc3ccc(NC(=O)C4CCCC4)cc3C(=O)N2C)O1	6[16.7 µM]	x	1	-3	x	1
COc1ccc(OC)c(C2CC(=O)N3CN(c4ccccc4)CSC3=C2C#N)c1 (stereo unspecified)	-15	-6	-2	3	x	4
SMILES	Env fusion inh	ALR H2O2 inh	PglD DTNB	F508del corr	NSD2 inh	CASP6 VEID inh
CC1(C)Cc2c(c(-c3ccccc3)[nH]c(=O)c2C#N)CS1	x	0	-6	x	0	-3
Cc1ccc(-c2nc(CS(=O)CC(=O)NCc3ccco3)c(C)o2)cc1 (stereo unspecified)	1	99*	-2	0	3	9
COc1ccc(/C=C2\SC(=O)N(CCCC(=O)Nc3cc(Cl)ccc3C(=O)O)C2=O)cc1	61*	10	x	-1	6	8
CO[C@H]1CN(C)C(=O)c2cc(NC(=O)c3ccc4c(c3)OCO4)ccc2OC[C@H](C)NC[C@H]1C	5[16.7 µM]	x	0	1	x	-3
O=C(C[C@@H]1CC[C@@H](NC(=O)c2cccc(F)c2)[C@@H](CO)O1)NCc1ccc(Oc2ccccc2)cc1	40[16.7 µM]	x	2	-5	x	6
O=C(O)c1cc(NCc2ccc3c(c2)OCO3)ccc1N1CCOCC1	-154	79*	-3	x	4	x
C[C@@H]1CN([C@@H](C)CO)S(=O)(=O)c2ccc(C#CC(C)(C)O)cc2O[C@@H]1CN(C)C(=O)C1CCCCC1	-105[16.7 µM]	x	2	-3	x	2
COc1cc(C(=S)N(C)C)ccc1O	x	92*	-1	x	2	x

Screening results: PubChem, Broad Institute
